# In PubChem BioAssay:
# Target: Calmodulin-1 (Homo sapiens) (UniProt P0DP23)
# Assay: small molecules binding Ca-loaded calmodulin-1 – biochemical, small-molecule microarray, Cy5-labelled CALM1, plus calcium, artefact control for SMM control-protein annotation, profiling panel (AID 1112);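 further: score merges spot fluorescence with signal to noise from triplicate slides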
# Details: Cy5-CALM1 binding fluorescence, higher = more signal
row,Compound,composite z-score
1,Cc1cc(C)c(C(O)C2C=CC3C(=O)N(c4ccccc4)C(=O)C3N2Nc2ccc([N+](=O)[O-])cc2)c(C)c1 (stereo unspecified),0.469
2,Cc1ccc(S[C@]2(C(=O)O)CC(=O)N(C3CCCCC3)[C@@H]2c2ccc(CO)cc2)cc1,-1.39
3,CCOc1cc(C(O)C2C=CC3C(=O)NC(=O)C3N2Nc2ccccn2)ccc1O (stereo unspecified),-0.108
4,CC(=O)NCCCC[C@@H]1NC(=O)[C@@H]2C[C@H](C(=O)NCCCC[N+](C)(C)C)[C@H](c3cccc(OCCO)c3)N2C1=O,0.0189
5,COc1ccc([Si](C)(C)[C@@H]2[C@@H](CC(=O)N(CCO)Cc3ccccc3)O[C@]3(C(=O)N(Cc4ccc(N5CCOC5=O)cc4)c4ccccc43)[C@H]2C)cc1,0.385
6,COC(=O)[C@]1(Cc2ccccc2CN=[N+]=[N-])N=C(c2ccc(OCCCO)cc2)O[C@@H]1c1ccccc1CN=[N+]=[N-],-0.271
7,CN(C)C(=O)[C@]1(Cc2ccccc2N=[N+]=[N-])N=C(c2ccc(OCCCO)cc2)O[C@@H]1c1ccccc1CN=[N+]=[N-],0.271
8,CC(C)(C)OC(=O)CC[C@@]1(C(=O)N2CCCCC2)N=C(c2ccc(OCCCO)cc2)O[C@@H]1c1ccccc1CN=[N+]=[N-],0.709
9,CCN(CC)c1ccc(N2CC=CC34O[C@@H]5/C=C\CCCOC(=O)C5[C@H]3C(=O)N(CCCCCO)[C@@H]4C2=O)cc1 (stereo partly specified),-0.996
10,[N-]=[N+]=Nc1ccccc1C[C@]1(C(=O)NCCN2CCOCC2)N=C(c2ccc(OCCCO)cc2)O[C@H]1c1ccccc1N=[N+]=[N-],-0.198
11,COC(=O)[C@]1(Cc2ccccc2CN=[N+]=[N-])N=C(c2ccc(OCCCO)cc2)O[C@@H]1c1ccccc1,0.128
